Results: PubChem BioAssay AID1159580 (chemical genetic matrix, 2015)
Several values for one entry are separate records, joined by “and”; a condition that tells them apart may be missing. Equal values may be shown once. Screen size: about 5,500 compounds; about 2,000 (36%) were called active. Not shown: some 18% with an inconclusive outcome. Rule as the data show it: active = normalized growth mostly below about 0.91 (no sharp cut-off); inconclusive = no clear call, values can overlap the other calls; inactive = mostly above about 0.92. Some of the results follow.

Assay: chemical genetic growth profiling, strain panel (AID 1159580);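 also: tested at 20 µM; growth read once vehicle control cultures reached saturation at 30 °C; 1 = growth at the plate median or of vehicle wells; lower values mean less growth of the strain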
Details: S. cerevisiae deletion strains, growth OD

Measured: normalized growth

O=c1c(-c2ccc(O)cc2)coc2cc(O)cc(O)c12
inactive: locus YAL013W, strain DEP1, stronger effect = lower value 1.03 | locus YAL021C, strain ccr4, stronger effect = lower value 1.01 | locus YAL026C, strain drs2, stronger effect = lower value 1.02 | locus YAL030W, strain snc1, stronger effect = lower value 1.01 | locus YAL040C, strain CLN3, stronger effect = lower value 0.968 | locus YBL061C, strain skt5, stronger effect = lower value 1.01 | locus YBR009C, strain hhf1, stronger effect = lower value 1.01 | locus YBR021W, strain FUR4, stronger effect = lower value 1 | locus YBR023C, strain chs3, stronger effect = lower value 1.01 | locus YBR171W, strain sec66, stronger effect = lower value 1.01 | locus YBR229C, strain ROT2, stronger effect = lower value 1.02 | locus YBR231C, strain swc5, stronger effect = lower value 1.01 | locus YBR279W, strain paf1, stronger effect = lower value 1 | locus YCL011C, strain gbp2, stronger effect = lower value 1.01 | locus YCL016C, strain dcc1, stronger effect = lower value 1.01 | locus YCL029C, strain bik1, stronger effect = lower value 1.03 | locus YCL061C, strain MRC1 (second series), stronger effect = lower value 1 | locus YCL061C, strain MRC1, stronger effect = lower value 1 | locus YCL069W, strain vba3, stronger effect = lower value 1.02 | locus YCR088W, strain abp1, stronger effect = lower value 1.02 | locus YDL005C, strain med2, stronger effect = lower value 1 | locus YDL035C, strain GPR1, stronger effect = lower value 1.07 | locus YDL040C, strain nat1, stronger effect = lower value 1.01 | locus YDL074C, strain BRE1, stronger effect = lower value 1.14 | locus YDL101C, strain DUN1, stronger effect = lower value 1.03 | locus YDL185W, strain tfp1, stronger effect = lower value 1.02 | locus YDL192W, strain arf1, stronger effect = lower value 1.04 | locus YDR001C, strain nth1, stronger effect = lower value 1.01 | locus YDR069C, strain doa4, stronger effect = lower value 1.01 | locus YDR101C, strain arx1, stronger effect = lower value 1 | locus YDR137W, strain rgp1, stronger effect = lower value 0.983 | locus YDR150W, strain NUM1, stronger effect = lower value 0.996 | locus YDR159W, strain sac3, stronger effect = lower value 1.02 | locus YDR162C, strain NBP2, stronger effect = lower value 1.04 | locus YDR195W, strain ref2 1.03 | locus YDR297W, strain sur2, stronger effect = lower value 1.01 | locus YDR318W, strain mcm21, stronger effect = lower value 1.02 | locus YDR334W, strain swr1, stronger effect = lower value 0.989 | locus YDR335W, strain msn5, stronger effect = lower value 1.02 | locus YDR363W, strain ESC2, stronger effect = lower value 0.994 | locus YDR388W, stronger effect = lower value 1.03 | locus YDR392W, strain spt3, stronger effect = lower value 0.989 | locus YDR502C, strain sam2, stronger effect = lower value 1.02 | locus YEL003W, strain gim4, stronger effect = lower value 1.01 | locus YEL037C, strain rad23, stronger effect = lower value 1.01 | locus YEL061C, strain CIN8 (second series), stronger effect = lower value 1.01 | locus YER002W, strain NOP16, stronger effect = lower value 0.996 | locus YER015W, strain faa2, stronger effect = lower value 1.01 | locus YER016W, strain bim1, stronger effect = lower value 1.01 | locus YER110C, stronger effect = lower value 1.04 | locus YER111C, strain swi4, stronger effect = lower value 1.03 | locus YER155C, strain BEM2 (second series), stronger effect = lower value 1.02 | locus YER155C, strain BEM2, stronger effect = lower value 1.03 | locus YER167W, strain BCK2, stronger effect = lower value 1.03 | locus YFR010W, strain ubp6, stronger effect = lower value 0.995 | locus YGL078C, strain dbp3, stronger effect = lower value 1.03 | locus YGL086W, strain mad1, stronger effect = lower value 1.01 | locus YGL167C, strain pmr1, stronger effect = lower value 1.01 | locus YGL173C, strain kem1, stronger effect = lower value 1.01 | locus YGL227W, strain vid30, stronger effect = lower value 1.01 | locus YGL240W, strain doc1, stronger effect = lower value 1.01 | locus YGL248W, strain PDE1, stronger effect = lower value 1.07 | locus YGL253W, strain hxk2, stronger effect = lower value 1 | locus YGR078C, strain PAC10, stronger effect = lower value 1.06 | locus YGR135W, strain pre9, stronger effect = lower value 1.05 | locus YGR252W, strain gcn5, stronger effect = lower value 0.958 | locus YHR013C, strain ard1, stronger effect = lower value 1.03 | locus YHR027C, strain rpn1, stronger effect = lower value 1.01 | locus YHR030C, strain SLT2, stronger effect = lower value 0.984 and 1.04 | locus YHR079C, strain IRE1 (second series), stronger effect = lower value 1.02 | locus YHR079C, strain IRE1, stronger effect = lower value 1.01 | locus YHR094C, strain hxt1, stronger effect = lower value 1.04 | locus YHR129C, strain ARP1, stronger effect = lower value 1.05 | locus YHR142W, strain chs7, stronger effect = lower value 0.991 | locus YHR200W, strain rpn10, stronger effect = lower value 1.02 | locus YIL066C, strain RNR3, stronger effect = lower value 1.05 | locus YIL073C, strain SPO22, stronger effect = lower value 1.13 | locus YIL125W, strain kgd1, stronger effect = lower value 1.03 | locus YIR030C, strain dcg1, stronger effect = lower value 1.03 | locus YJL092W, strain hpr5, stronger effect = lower value 1.01 | locus YJL095W, strain BCK1 (second series), stronger effect = lower value 1.01 | locus YJL095W, strain BCK1, stronger effect = lower value 1.11 and 1.05 | locus YJL115W, strain asf1, stronger effect = lower value 0.999 | locus YJL129C, strain trk1, stronger effect = lower value 0.997 | locus YJL134W, strain LCB3, stronger effect = lower value 1.03 | locus YJL154C, strain vps35, stronger effect = lower value 1 | locus YJL164C, strain tpk1, stronger effect = lower value 0.95 | locus YJL166W, strain qcr8, stronger effect = lower value 1 | locus YJL168C, strain set2, stronger effect = lower value 1.03 | locus YJL187C, strain SWE1 (second series), stronger effect = lower value 1.05 | locus YJL187C, strain SWE1, stronger effect = lower value 1 | locus YJR066W, strain TOR1, stronger effect = lower value 0.999 | locus YKL009W, strain mrt4, stronger effect = lower value 1.04 | locus YKL068W, stronger effect = lower value 1 | locus YKL085W, strain MDH1 (second series), stronger effect = lower value 1.02 | locus YKL085W, strain MDH1, stronger effect = lower value 1.02 | locus YKL160W, strain elf1, stronger effect = lower value 1 | locus YKL190W, strain CNB1, stronger effect = lower value 1.02 | locus YKR001C, strain vps1, stronger effect = lower value 1.03 | locus YKR026C, strain gcn3, stronger effect = lower value 1.02 | locus YKR091W, strain srl3, stronger effect = lower value 1.01 | locus YLL001W, strain dnm1, stronger effect = lower value 1.02 | locus YLL026W, stronger effect = lower value 1.02 | locus YLL041C, strain sdh2, stronger effect = lower value 1 | locus YLR027C, strain aat2, stronger effect = lower value 1.01 | locus YLR039C, strain RIC1, stronger effect = lower value 1.21 | locus YLR058C, strain SHM2, stronger effect = lower value 1.05 | locus YLR102C, strain apc9, stronger effect = lower value 1.03 | locus YLR113W, strain HOG1, stronger effect = lower value 1.07 | locus YLR221C, strain rsa3, stronger effect = lower value 1 | locus YLR258W, strain gsy2, stronger effect = lower value 1.01 | locus YLR262C, strain YPT6 (second series), stronger effect = lower value 1.01 | locus YLR268W, strain sec22, stronger effect = lower value 1.03 | locus YLR320W, strain mms22, stronger effect = lower value 1 | locus YLR342W, strain FKS1, stronger effect = lower value 1.01 | locus YLR357W, strain rsc2, stronger effect = lower value 0.987 | locus YLR370C, strain arc18, stronger effect = lower value 1.01 | locus YLR371W, strain rom2, stronger effect = lower value 1.06 | locus YLR384C, strain iki3, stronger effect = lower value 1.02 | locus YLR418C, strain cdc73, stronger effect = lower value 1.05 | locus YML016C, strain PPZ1, stronger effect = lower value 1.03 | locus YML032C, strain rad52, stronger effect = lower value 1.02 | locus YML120C, strain ndi1, stronger effect = lower value 1.02 | locus YML124C, strain tub3, stronger effect = lower value 1.02 | locus YMR058W, strain fet3, stronger effect = lower value 1.01 | locus YMR078C, strain ctf18, stronger effect = lower value 1.03 | locus YMR125W, strain sto1, stronger effect = lower value 1.01 | locus YMR129W, stronger effect = lower value 1.01 | locus YMR205C, strain PFK2, stronger effect = lower value 1.02 | locus YMR223W, strain ubp8, stronger effect = lower value 1.03 | locus YMR231W, strain pep5, stronger effect = lower value 1 | locus YMR263W, strain SAP30, stronger effect = lower value 1.03 | locus YMR307W, strain GAS1, stronger effect = lower value 1.17 and 0.992 | locus YNL067W, strain RPL9B, stronger effect = lower value 1.03 | locus YNL071W, strain lat1, stronger effect = lower value 1.02 | locus YNL128W, strain TEP1, stronger effect = lower value 1.06 | locus YNL175C, strain NOP13, stronger effect = lower value 1.01 | locus YNL183C, strain NPR1, stronger effect = lower value 0.993 | locus YNL197C, strain WHI3, stronger effect = lower value 1.01 | locus YNL209W, strain ssb2, stronger effect = lower value 0.996 | locus YNL224C, strain SQS1, stronger effect = lower value 1 | locus YNL233W, strain BNI4, stronger effect = lower value 1.08 | locus YNL248C, strain rpa49, stronger effect = lower value 0.999 | locus YNL250W, strain rad50, stronger effect = lower value 1.04 | locus YNL271C, strain bni1, stronger effect = lower value 1.02 | locus YNL298W, strain CLA4, stronger effect = lower value 1.04 | locus YNL307C, strain MCK1, stronger effect = lower value 1.06 | locus YNL322C, strain KRE1 (second series), stronger effect = lower value 1.01 | locus YNL322C, strain KRE1, stronger effect = lower value 0.996 | locus YNR049C, strain mso1, stronger effect = lower value 1.01 | locus YNR052C, strain pop2, stronger effect = lower value 1.05 | locus YOL006C, strain TOP1, stronger effect = lower value 1.26 | locus YOL012C, strain htz1 0.919 | locus YOL147C, strain pex11, stronger effect = lower value 1.01 | locus YOR001W, strain rrp6, stronger effect = lower value 1.01 | locus YOR061W, strain CKA2, stronger effect = lower value 1.04 | locus YOR069W, strain VPS5, stronger effect = lower value 1.03 | locus YOR070C, strain gyp1, stronger effect = lower value 1 | locus YOR080W, strain dia2, stronger effect = lower value 1.01 | locus YOR083W, strain WHI5 (second series), stronger effect = lower value 1.03 | locus YOR083W, strain WHI5, stronger effect = lower value 0.997 | locus YOR106W, strain vam3, stronger effect = lower value 0.977 | locus YOR136W, strain idh2, stronger effect = lower value 1.03 | locus YOR144C, strain elg1, stronger effect = lower value 1.02 | locus YOR184W, strain ser1, stronger effect = lower value 1 | locus YOR231W, strain MKK1, stronger effect = lower value 1.04 | locus YOR265W, strain rbl2, stronger effect = lower value 1.01 | locus YOR270C, strain vph1, stronger effect = lower value 0.982 | locus YOR290C, strain snf2, stronger effect = lower value 0.989 | locus YOR316C, strain cot1, stronger effect = lower value 1.02 | locus YPL051W, strain arl3, stronger effect = lower value 0.989 | locus YPL055C, strain LGE1, stronger effect = lower value 1.08 and 1.02 | locus YPL078C, strain atp4, stronger effect = lower value 1.01 | locus YPL106C, strain sse1, stronger effect = lower value 1.02 | locus YPL240C, strain hsp82, stronger effect = lower value 0.992 | locus YPL241C, strain CIN2, stronger effect = lower value 1 | locus YPL256C, strain CLN2, stronger effect = lower value 1.05 | locus YPR119W, strain clb2, stronger effect = lower value 1.03 | locus YPR141C, strain kar3, stronger effect = lower value 1.02 | locus YPR163C, strain tif3, stronger effect = lower value 1.04 | locus YPR167C, strain met16, stronger effect = lower value 1.03 | strain wtn01, stronger effect = lower value 1.02
